± gives the standard deviation of the averaged measurements. Over roughly 33,000 sequences, “E-score (dimensionless, -0.5 to 0.5)” has its median near -0.049; the highest 2% begin near 0.37. Shown is part of a subset that was picked to be rich in the highest values.

The assay deals with T1, PmTbr T-box DNA-binding domain (GST fusion).
T1 sequence: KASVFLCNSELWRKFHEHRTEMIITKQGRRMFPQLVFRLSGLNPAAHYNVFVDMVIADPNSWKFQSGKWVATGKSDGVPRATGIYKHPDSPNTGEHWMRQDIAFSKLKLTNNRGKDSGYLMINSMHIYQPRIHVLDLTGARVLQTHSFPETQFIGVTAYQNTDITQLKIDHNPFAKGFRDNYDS
As to the kind of experiment: PBM E-score of 8-mer (E-score (dimensionless, -0.5 to 0.5)); Tbr is Tbrain of the sea star Patiria miniata (Pm) or the sea urchin Strongylocentrotus purpuratus (Sp); higher = stronger binding preference. The settings on record: the construct has about 5 more residues each side. How it is done:
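Universal protein-binding microarray (Agilent AMADID 016060, 60-bp probes with a 35-bp variable region) incubated with 200 nM GST-fused Patiria miniata Tbr T-box DNA-binding domain (residues 272-466) in PBS pH 7.5. Scored for every ungapped 8-mer (given with its reverse complement) by the Universal PBM Analysis Suite as E-score (modified Wilcoxon-Mann-Whitney enrichment, range -0.5 to 0.5; >0.45 counts as bound) and Z-score of median probe intensity. Two replicate arrays (datasets 1 and 2).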
For the sequence ATGAGGTG, the “PBM E-score of 8-mer” value was found to be 0.382 ± 0.018. With GGCGTGAA, the “PBM E-score of 8-mer” value came out at 0.4668 ± 0.002. In the case of AATGCGCA it was -0.0568 ± 0.095.

In the case of CGCAACAC, the “PBM E-score of 8-mer” value is 0.356 ± 0.033. The value for CTCCTAGC was 0.0648 ± 0.041. The value for GATACAGC was -0.197 ± 0.018.

With AGTTGACG, the “PBM E-score of 8-mer” value came out at 0.153 ± 0.053. As for CGTGTCTA, the “PBM E-score of 8-mer” value was 0.0962 ± 0.0027. Take AAGGTGCT: the “PBM E-score of 8-mer” value came out at 0.441 ± 0.0066. Turning to CAAGTGCG, the “PBM E-score of 8-mer” value was 0.389 ± 0.015.

For CACTTGCA, the “PBM E-score of 8-mer” value was 0.349 ± 0.0093.

Consider CATCACAG, for which the “PBM E-score of 8-mer” value was 0.109 ± 0.038.

In the case of ATGTCAAC, the “PBM E-score of 8-mer” value was 0.171 ± 0.006. In the case of CTGTGAGA it was 0.314 ± 0.0081; in that of AATGTCGA, 0.0192 ± 0.036; in that of ACTCGAAC, -0.0874 ± 0.031.

Consider AGTGCGTA, for which the “PBM E-score of 8-mer” value was 0.146 ± 0.048. With AAACCTCT, the “PBM E-score of 8-mer” value was -0.362 ± 0.051. The value for GTGTCATA was 0.4057 ± 0.0013; that for GCCTTTCA was -0.0251 ± 0.074. In the case of TCTTAGCA it was 0.2 ± 0.017; in that of CACACTCC, 0.402 ± 0.016.

Regarding GAAATAGA, the “PBM E-score of 8-mer” value came to -0.125 ± 0.036. For the sequence AAAGGTCC, the “PBM E-score of 8-mer” value is 0.011 ± 0.046.

ACACATAA: the “PBM E-score of 8-mer” value was 0.251 ± 0.0089.

CCCCTTCG: the “PBM E-score of 8-mer” value was determined as -0.126 ± 0.029.

Take AAGAGGTC: the “PBM E-score of 8-mer” value stood at -0.101 ± 0.02. In the case of GTGTTGGA it was 0.382 ± 0.0051.

With AAAGGTAC, the “PBM E-score of 8-mer” value was -0.152 ± 0.021.

As for CCCAAGGG, the “PBM E-score of 8-mer” value was -0.052 ± 0.028.

In the case of GATGGCGA, the “PBM E-score of 8-mer” value was 0.1142 ± 0.00067. The value for GTGTGATA was 0.46 ± 0.006.

For the sequence CATGACAA, the “PBM E-score of 8-mer” value was 0.204 ± 0.047. The value for AGTGTTAA was 0.433 ± 0.017; that for ACTGCGAC was 0.0881 ± 0.0041.

CCACTTAC: the “PBM E-score of 8-mer” value is 0.201 ± 0.0076. For the sequence ACAAGAGG, the “PBM E-score of 8-mer” value came out at -0.108 ± 0.048. The value for CCAGAGCC was -0.17 ± 0.0096. In the case of ACGTCACA it was 0.258 ± 0.021; in that of GCTCAATA, -0.0299 ± 0.077; in that of CGTGCTAC, 0.185 ± 0.0064. In the case of GCGCTCCC, the “PBM E-score of 8-mer” value is -0.133 ± 0.028.

On to GTGACACA, for which the “PBM E-score of 8-mer” value was determined as 0.416 ± 0.0096. As to AGGCGTTG, the “PBM E-score of 8-mer” value came out at 0.369 ± 0.0053. In the case of ATGCTATA it was -0.182 ± 0.01; in that of CGTTCGCA, 0.38 ± 0.037.

Turning to AGGTGACT, the “PBM E-score of 8-mer” value was 0.31 ± 0.015.

For the sequence GCTCTGAC, the “PBM E-score of 8-mer” value was -0.205 ± 0.092. As for CTGTGACA, the “PBM E-score of 8-mer” value is 0.3356 ± 0.0016. Regarding GCGGGTTA, the “PBM E-score of 8-mer” value came out at 0.0385 ± 0.009. In the case of CTAGGTTC it was -0.0841 ± 0.0095; in that of GGACACAC, 0.101 ± 0.0014. In the case of TAGCGCGA it was 0.3803 ± 0.0017; in that of AACGTGTG, 0.3941 ± 0.0015.

Take GCGGTTAC: the “PBM E-score of 8-mer” value came to -0.0207 ± 0.021.

GGGTGTCA: the “PBM E-score of 8-mer” value turned out to be 0.472 ± 0.0071. The value for GGCGACCC was -0.0415 ± 0.017; that for CAGGCTTA was -0.197 ± 0.047; that for CCGCGAAA was 0.305 ± 0.027. As to GGGCGAGA, the “PBM E-score of 8-mer” value was 0.194 ± 0.052. The value for ACTCTTAT was -0.0869 ± 0.047; that for AAAGGTGC was 0.422 ± 0.015; that for GGGTGGGA was 0.237 ± 0.011. The value for ATCGACAC was 0.398 ± 0.025; that for CGTTGACC was 0.0227 ± 0.075; that for GCGCAGGA was -0.0924 ± 0.067. The value for CTGTTCAC was 0.263 ± 0.012. ACTGTCAT: the “PBM E-score of 8-mer” value was found to be 0.163 ± 0.037.

With GATTACGA, the “PBM E-score of 8-mer” value was -0.00232 ± 0.07. As for ACGTGCCA, the “PBM E-score of 8-mer” value came to 0.367 ± 0.031. In the case of CGAGGGAG it was -0.0838 ± 0.048. ACGGTGCG: the “PBM E-score of 8-mer” value worked out at 0.309 ± 0.042. The value for CGGTCTTA was -0.0111 ± 0.035. As to GCGAGAAC, the “PBM E-score of 8-mer” value was 0.375 ± 0.01. In the case of GGGTGGTA it was 0.121 ± 0.07.

Regarding CACAGTCC, the “PBM E-score of 8-mer” value was 0.0117 ± 0.032. In the case of ACGCTTCT it was 0.106 ± 0.035; in that of CCGGTGTC, 0.247 ± 0.0031; in that of AACACCTA, 0.4803 ± 0.0034. Consider CCGCATAG, for which the “PBM E-score of 8-mer” value was -0.047 ± 0.042. As for GACAACAA, the “PBM E-score of 8-mer” value stood at 0.194 ± 0.046. In the case of GACACATA it was 0.322 ± 0.038. The value for GTGGGCCA was -0.191 ± 0.031. The value for GGCTCGCA was 0.136 ± 0.053; that for AGGTGGTG was 0.385 ± 0.042; that for ACTTGTGG was 0.196 ± 0.014. AGTGCCAA: the “PBM E-score of 8-mer” value was 0.3809 ± 0.0024. The value for AGTATAAT was -0.0999 ± 0.092; that for TCGCACCA was 0.44 ± 0.0079; that for ACCGTCAC was 0.288 ± 0.0081. The value for CGTTCACC was -0.0379 ± 0.073. As to AGTTGTTG, the “PBM E-score of 8-mer” value stood at 0.195 ± 0.0086.

For ATAGTGTC, the “PBM E-score of 8-mer” value is 0.335 ± 0.011.

In the case of ACTGTGAG, the “PBM E-score of 8-mer” value is 0.22 ± 0.017. In the case of CGAAATTC it was 0.0215 ± 0.011. In the case of CGGCAAAA it was -0.0622 ± 0.057; in that of CCTTCGGA, -0.0659 ± 0.042; in that of GGTGAAAC, 0.0805 ± 0.054. Turning to GGCTAAAA, the “PBM E-score of 8-mer” value was -0.22 ± 0.064.

As for AGATAGAT, the “PBM E-score of 8-mer” value was -0.217 ± 0.015. The value for AGTGCTTC was -0.15 ± 0.097. As for TACCTCGA, the “PBM E-score of 8-mer” value is -0.0364 ± 0.012. The value for GTTAAACA was 0.00153 ± 0.043; that for CTCCATTC was -0.243 ± 0.042. The value for CGCGCTCA was 0.13 ± 0.034. In the case of CCAGGTAC it was -0.105 ± 0.1; in that of AGGACCAC, -0.253 ± 0.12; in that of CGAAGATC, -0.07 ± 0.0097. On to GACCACCA, for which the “PBM E-score of 8-mer” value was -0.142 ± 0.031. On to ATGGGTAC, for which the “PBM E-score of 8-mer” value was -0.173 ± 0.035.

Source of the values: the supplement of paper PMC4166925.
